VHR inh abs – VHR1 phosphatase inhibitors, primary screen, biochemical, absorbance, uHTS. Dual specificity protein phosphatase 3 (Homo sapiens), P51452. recombinant VHR phosphatase, pNPP absorbance. inhibition, % at 13.3 µM. 0.52% of 290,000 active. AID 1654, 2009; in the data active = inhibition above about 50%
BH1578 lux ind – inducers of Vibrio cholerae quorum light production without autoinducers, primary screen, BH1578 luxS cqsA deficient, single point; V. cholerae BH1578 lux reporter, luminescence, 6 h; activation, % at 18.7 µM; 0.16% of 350,000 active; in the data active = activation mostly above about 9.7%, no sharp cut-off
Mtb BioA inh – M. tuberculosis BioA enzyme inhibitors, primary screen, biochemical, plate reader, single point, HTS; inhibition, % at 9.99 µM; 7,8-diaminopelargonic acid synthase BioA (Mycobacterium tuberculosis); 0.096% of 360,000 active; purified M. tuberculosis BioA enzyme; in the data active = inhibition above about 40%
Y pestis TopoI – Yersinia pestis topoisomerase I inhibitors, primary screen, biochemical, cleavage product accumulation, plate reader, single point | AID 504884, 2011 | activity, % at 10 µM | 0.064% of 360,000 active | Y. pestis Topo-I cleavage product accumulation; in the data active = activity above about 50%, passing the limit was not always enough
TcdB inh – TcdB glycohydrolase inhibitors, primary screen, biochemical, single point, plate reader | TcdB glycohydrolase enzymatic assay | inhibition, % at 9.99 µM | 0.24% of 350,000 active | AID 652162, 2013; in the data active = inhibition above about 10%
Active calls of the source: *; i = inactive; nt = not tested or not shown. This is a sample that favours compounds with a hit; in the whole collection about 0.73% have one here.

SMILES | VHR inh abs | BH1578 lux ind | Mtb BioA inh | Y pestis TopoI | TcdB inh
OCC[C@@H]1C[C@@H](O)[C@H](O)[C@]2(CCCc3ccccc3O2)O1 | 52* | i | -1 | 5 | 1
O=C(NCc1ccncc1)[C@@H]1CCCN1C(=O)[C@@H]1CCCN1 | nt | nt | nt | nt | 12*
O=C(CC1C(=O)NCCN1Cc1ccccc1C(F)(F)F)NCCN1CCOCC1 (stereo not drawn) | 14 | i | -3 | 1 | 0
CCOC(=O)N1CCC(c2cc(=O)n3[nH]c(-c4ccccc4)cc3n2)CC1 | 15 | 0 | -1 | 2 | 24*
CCCN1CCN(C2CCCCC2NS(=O)(=O)c2ccccc2)CC1 (stereo not drawn) | 38 | 0 | -2 | -8 | -3
NC(=O)C1CCN(C(=O)c2ccc3c(=O)n(Cc4ccco4)c(SCC(=O)c4ccccc4)nc3c2)CC1 | 14 | 0 | 1 | 23 | 1
Cc1onc(-c2ccccc2Cl)c1C(=O)Nc1cnn(Cc2ccccc2)c1 | 16 | 0 | -1 | 4 | 13*
CCOc1ccc2ccccc2c1/C=N/NC(=O)CNC(=O)C(c1ccccc1)c1ccccc1 | 52* | 0 | nt | 33 | 1
Cc1ccc2nc(SCC(=O)Nc3nonc3C)[nH]c2c1 | 54* | 0 | 4 | -2 | 1
O=C(C1CC1)N1CCCCN2[C@H](C1)[C@@H](c1ccc(C#CC3(O)CCCC3)cc1)[C@@H]2CO | nt | nt | -2 | nt | -2
Cc1ccc(C(=O)Nc2ccc(N3CCCCC3)cc2)cc1 | nt | 0 | -2 | 8 | 11*
CC(=O)NC[C@H]1[C@@H](c2ccccc2)[C@@H](CO)N1C(=O)Cc1ccncc1 | nt | nt | 0 | nt | nt
CCCNC(=O)C[C@@H]1CC[C@H]2[C@H](COc3ccc(NC(=O)Nc4c(C)noc4C)cc3C(=O)N2C)O1 | nt | nt | -4 | nt | 0
Cc1ccc(CNC(=O)c2ccc(NC(=O)CCS(=O)(=O)c3cccs3)cc2)cc1 | 15 | i | nt | 12 | nt
C[C@@H]1CN([C@@H](C)CO)C(=O)CCCn2cc(nn2)CO[C@@H]1CN(C)C(=O)NC1CCCC1 | nt | nt | -3 | nt | -4
Cc1nn(C)cc1C=NCCOCc1ccccc1 | 52* | 0 | nt | 5 | nt
CCNC(=O)[C@H]1[C@H](CO)[C@H]2Cn3c(ccc(-c4cccnc4)c3=O)[C@H]2N1Cc1ccc2c(c1)OCO2 | nt | nt | 18 | nt | 1
O=C(C[C@H]1CC[C@H]2[C@@H](COC[C@@H](O)CN2Cc2ccccc2)O1)NCCc1ccccc1 | nt | nt | 0 | nt | 15*
O=C(C[C@@H]1C[C@@H]2c3cc(NC(=O)c4ccc5c(c4)OCO5)ccc3O[C@@H]2[C@@H](CO)O1)NCc1cccc(F)c1 | nt | nt | 0 | nt | 17*
O=C(Cc1c(F)cccc1Cl)N/N=C/c1cccs1 | 27 | i | -3 | 13 | 1
C[C@@H]1CN([C@@H](C)CO)C(=O)Cc2cc(NS(=O)(=O)c3ccccc3)ccc2O[C@H]1CN(C)Cc1ccc(C(F)(F)F)cc1 | nt | nt | -8 | nt | -1
Cc1ccc(NC(=O)C(CC(C)C)NC(N)=O)cc1Cl (stereo not drawn) | 8 | -3 | nt | -8 | 0
O=C(COC(=O)c1ccc(O)cc1)NC1CCCC1 | 2 | i | -3 | -6 | 1
CCC(=O)Nc1ccc2c(c1)OC[C@H](C)N(C(=O)NC(C)C)C[C@@H](C)[C@@H](OC)CN(C)C2=O | nt | nt | -5 | nt | 11*
CO[C@H]1CN(C)C(=O)c2cc(NC(=O)c3ccccc3F)ccc2OC[C@@H](C)N(CC2CCOCC2)C[C@H]1C | nt | nt | -2 | nt | 1
SMILES | VHR inh abs | BH1578 lux ind | Mtb BioA inh | Y pestis TopoI | TcdB inh
COc1ccc(N2CCN(C(=O)c3ccc(S(=O)(=O)N4CCOCC4)cc3)CC2)cc1 | 51* | i | -1 | -1 | nt
COc1cccc(S(=O)(=O)N[C@@H]2C=C[C@H](CC(=O)NCc3ccccc3)O[C@@H]2CO)c1 | nt | nt | nt | nt | -1
Cc1cc(C)c(C(=O)N2CCCC(Nc3ccc(C)c(C)c3)C2)o1 (stereo not drawn) | 53* | i | 0 | 15 | 2
COCC(=O)N(C)C[C@@H]1Oc2cc(C#CCC(C)C)ccc2S(=O)(=O)N([C@H](C)CO)C[C@H]1C | nt | nt | 1 | nt | 1
C[C@@H]1CCCCO[C@@H](CN(C)C(=O)c2ccncc2)[C@@H](C)CN([C@@H](C)CO)C(=O)c2cc(NS(=O)(=O)c3ccccc3)ccc2O1 | nt | nt | 0 | nt | 1
CCOc1cc(C(=O)NCC2CCCO2)cc(OCC)c1OCC (stereo not drawn) | 6 | i | -1 | -3 | nt
O=C(CNc1cccc(Cl)c1)c1ccc(Br)cc1 | 51* | 0 | 1 | -16 | 1
CCCn1c(C(CO)Nc2nc(C)cs2)nc2ccccc21 (stereo not drawn) | 59* | -1 | -4 | -3 | 1
